# A selection: hits, their analogues and other compounds. The true share with any hit is near 3.7%.
# BoNT-F LC inh: BoNT F light chain protease inhibition | Multiplex microsphere protease cleavage assay, flow cytometry | inhibition, % at 10 µM | hit rate 0.22% among 360,000; in the data active = inhibition above about 35%, passing the limit was not always enough; inconclusive = no clear call, values can overlap the other calls; note: plate controls were buffer without enzyme for full effect and enzyme alone for no effect
# MazEF act: MazEF (E. coli) toxin RNase activation | P0AE70 | FAM/BHQ RNA-DNA oligo cleavage fluorescence, 5 h | activation, % at 20 µM | hit rate 0.32% among 350,000; in the data active = activation above about 50%
# Autofluor counter: flagged as autofluorescent in microsphere protease counterscreen | compound autofluorescence counterscreen, microsphere flow cytometry; stronger effect = higher value | fluorescence intensity (no concentration beside the values) | hit rate 3.1% among 360,000 | AID 624483; in the data active = fluorescence intensity above about 16000; inconclusive = no clear call, values can overlap the other calls
# Anthrax LF prot: blocks Bacillus anthracis lethal factor protease. P15917. AID 588501. inhibition, % at 10 µM. multiplex microsphere protease cleavage assay, LF. hit rate 0.12% among 360,000; note: plate controls were buffer without enzyme for full effect and enzyme alone for no effect
# BoNT-A LC inh2: inhibitors of Botulinum neurotoxin A light chain protease | AID 588499 | hit rate 0.17% among 360,000 | inhibition, % at 10 µM | multiplex microsphere protease substrate cleavage, flow cytometry; note: plate controls were buffer without enzyme for full effect and enzyme alone for no effect
# Numbers without * were called inactive; ? = inconclusive; . = no result shown. Cut-off read from the data, not from the text of the source, unless noted: active = inhibition above about 30%; inconclusive = no clear call, values can overlap the other calls; inactive = below that.
SMILES,BoNT-F LC inh,MazEF act,Autofluor counter,Anthrax LF prot,BoNT-A LC inh2
O=C(c1cnn2ccccc12)N1CCCc2ccccc21,-1,4,4083,0,0
c1ccc(-n2ncc3c(NCCN4CCOCC4)ncnc32)cc1,0,3,16340*,1,0
c1ccc(CCn2c(C3CC3)nc3ccccc32)cc1,-5,6,16345*,0,0
NC(=O)C1CCN(C(c2ccccc2)c2nnnn2C2CCCC2)CC1 (stereo not given),13,5,3152,3,1
Cc1ncsc1CCC(=O)N1CCCC(C(=O)c2ccc3c(c2)OCO3)C1 (stereo not given),-4,3,4310,-1,0
C=CCOn1c(=O)c(-c2cccs2)[n+]([O-])c2ccccc21,2,0,21222*,3,4
Cc1ccc2c(c1)CC1(CN2C)C(=O)NC(=O)N(c2cc(C)ccc2C)C1=O (stereo not given),3,-6,22449*,-1,1
Cc1cc(Nc2cc(Cl)cc(Cl)c2)nc(N)n1,-6,-5,5305,-3,0
Cn1c(CSc2nc3ccccc3s2)nc2ccccc21,-5,-1,22150*,-3,-3
O=C(CCCCCn1c(=S)[nH]c2ccccc2c1=O)NCc1ccc2c(c1)OCO2,-4,2,23096*,-2,-3
C=CC(=O)N=c1sc2ccccc2n1-c1ccccc1,-7,-12,4086,6,0
CCOC(=O)[C@]12CCC=C1N(Cc1cccc3ccccc13)C(=O)[C@H](CC(=O)NCCc1ccccc1OC)C2,-6,.,6676,-15,-1
Cc1ccc2nc(SCC(=O)Nc3ccc4sc(C)nc4c3)c(C#N)cc2c1,-3,168*,10098,-4,-1
Cc1ccc(O)c(NC(=S)NC(=O)c2ccccc2Cl)c1,38*,-4,4657,2,3
COC(=O)c1sccc1-c1ccc(C(=O)Nc2ccccc2)o1,2,5,19373*,1,?
CC1Cc2cc(/C(O)=C3/C(=O)C(=O)N(CCCn4ccnc4)C3c3cccnc3)ccc2O1 (stereo not given),-5,-3,17226*,-4,-3
COc1ccc(-c2[nH]n(-c3ccc([N+](=O)[O-])cc3)c(=O)c2C=NCc2ccc(F)cc2)cc1,-3,81*,2509,2,1
CCOC(=O)C1CCCN(C(=O)c2ccc3c(c2)C(C)(C)CCC3(C)C)CC1 (stereo not given),-1,.,2921,-5,0
Cc1ccc(CN2CC34C=CC(O3)C(C(=O)NCc3ccc5c(c3)OCO5)C4C2=O)cc1 (stereo not given),8,5,9906,-3,0
CC(C)CNS(=O)(=O)c1ccc(S(=O)(=O)N2CCCN(Cc3ccccc3)C2)cc1,-6,-7,21949*,0,-5
CCOC(=O)c1sc(=S)n(-c2ccccc2)c1N,5,-1,2359,0,0
Nc1nonc1C(=O)NCCNCc1cc(Br)ccc1OCc1ccc(F)cc1,-14,0,19634*,-9,?
CCOC(=O)c1c(NC(=O)CSc2nc3ccccc3s2)sc(C)c1C,22,-6,?,-1,6
COc1ccccc1/C=C/C=C1N=C(/C=C/c2ccc(Cl)cc2)OC/1=O,7,-35,10751,5,8
O=C(Nc1ccccc1F)c1cc2nc(C(F)F)cc(C(F)F)n2n1,-7,-5,21540*,-2,-6
SMILES,BoNT-F LC inh,MazEF act,Autofluor counter,Anthrax LF prot,BoNT-A LC inh2
Cc1ccc(Sc2ccc(NC(=O)CCN3C(=O)NC4(CCCC4)C3=O)cc2)c(C)c1,0,-5,8629,-6,-1
CS(=O)(=O)N(CC(=O)NCCSC1CCCCC1)c1ccc2c(c1)OCO2,3,0,2114,1,0
CCCNS(=O)(=O)c1ccc(OCC(=O)NCCC2=CCCCC2)cc1,-6,-7,25068*,-1,-3
COc1ccc(CCNC(=O)C2CCN(S(=O)(=O)N3CCCCCC3)CC2)cc1OC,4,4,22454*,-6,3
CCOC(=O)C1CCN(c2nc3ccccc3nc2C(C#N)C(=O)OC(C)C)CC1 (stereo not given),21,351*,2860,5,6
CC(C)(C)SCCNS(=O)(=O)c1ccc2ccccc2c1,-5,1,23401*,-4,-2
CCCCC[C@@H](C)N1C[C@@H](COCc2ccccc2)Oc2cc(N3CCC[C@@H]3CO)ccc2S1(=O)=O,-2,.,4257,-7,-1
O=c1oc(/C=C/c2ccc([N+](=O)[O-])s2)nc2ccccc12,?,183*,4053,7,4
CC(C(=O)Nc1ccc2c(c1)OCCO2)N(C)CC(=O)Nc1ccccc1Br (stereo not given),-23,4,7106,0,-6
CCC(C)[C@H](NC(=O)NCC1CCCO1)C(=O)OC (stereo not given in full),-5,11,24826*,-1,-5
Cn1c(=O)c2c(nc(CN3CCC(Cc4ccccc4)CC3)n2CCN2CCOCC2)n(C)c1=O,-3,-2,27251*,-3,-2
Cc1cc(C)c2c(c1)/C(=C/C(=O)c1ccc(Br)s1)C(=O)N2,-8,-8,21983*,-5,?
N=c1n(Cc2ccccc2)c2ccccc2n1CC(O)c1ccco1 (stereo not given),.,12,.,.,.
Cc1cc(N2CCN(c3ccccc3)CC2)nc(N)n1,-2,-1,20567*,1,?
N=c1c2c(ncn1CCCO)Oc1cc(O)ccc1C2c1ccccc1 (stereo not given),0,64*,4225,-1,0
COc1ccc(-c2nnc(-c3ccc(N)cc3)o2)cc1,7,5,9135,-6,1
CCOc1ccc(C2=Nn3cnnc3SC2)cc1,2,-18,22944*,2,1
O=S(=O)(NCCc1ccncc1)c1ccc(F)cc1,-11,4,3248,-4,4
Cc1cc(C)c2c(CN(C)Cc3ccccc3)cc(=O)oc2c1,0,.,5894,-2,1
Cc1cc(C)cc(NC2=NC3(CCCCC3)N=C(N)N2)c1,-6,9,4613,3,2
C[C@@H]1ON(C)[C@H]2C[C@H]3c4[nH]c5ccccc5c4CCN3C[C@@H]12,-9,2,3798,1,2
Nc1ccn([C@@H]2O[C@H](CNCc3ccc(Oc4cc(-n5cccn5)ncn4)cc3)[C@@H](O)[C@H]2O)c(=O)n1,-4,8,3816,2,0
CCCCOc1ccc(C2C3CN(C(=O)OCC)CC=C3C(C#N)=C(N)C2(C#N)C#N)cc1OC (stereo not given),-1,-8,23656*,1,-1
Cc1ccc(Cc2c(-c3cccc(Cl)c3)nc3cc(C)c(Br)c(C)n23)cc1,-9,.,5438,2,0
CCOc1cccc2cc(C(=O)Nc3ccccc3-c3ccccc3)c(=O)oc12,3,14,2250,2,1
O=c1cc(-c2ccc(O)c(O)c2)oc2c1ccc1ccccc12,-11,119*,8343,-5,2
Cc1ccc(C(=O)O/N=C/c2c(N3CCOCC3)n(C)c3ccccc23)cc1,-25,2,5928,-10,-1
COc1ccc(C(=O)N2CCN(c3ccc(NC(=O)Cc4ccccc4)cc3)CC2)cc1,-5,-18,5722,-4,-1
OC(C#CCN1CCCCC1)c1ccccc1 (stereo not given),-6,5,10063,-7,-2
O=C(CCn1c(=O)[nH]c2ccsc2c1=O)N1CCN(c2cccc(Cl)c2)CC1,17,2,?,-7,-1

# From PubChem BioAssay
